From PubChem BioAssay (EPA / NIEHS)
Activity calls are given as the source filed them. How the source made its calls: active means hit-call score of the fitted dose curve at least 0.9, where 1 is the maximum; inactive means score below 0.9.

Tests used:
[1] = read-out: Tissue Factor, F3 (gene 2152); test: BSK_LPS_TissueFactor: BioMAP Diversity Plus: LPS Assay for Tissue Factor Biomarker Activity (AID 2283084); conditions: primary human HUVEC with PBMC; actives raise or lower the signal
Outline: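 HUVEC/PBMC co-culture, LPS-activated; CD142 ELISA read 24 h post-dose; bidirectional curve fit vs DMSO negative control.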

[2] = read-out: Tumor necrosis factor (Homo sapiens) (UniProt P01375); test: BSK_LPS_TNFa: BioMAP Diversity Plus: LPS Assay for Tumour Necrosis Factor alpha (TNFa) Biomarker Activity (AID 2283085); conditions: primary human HUVEC with PBMC; actives raise or lower the signal
Outline: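 Human umbilical vein endothelial cells co-cultured with PBMC and stimulated with LPS. TNFa was measured by ELISA 24 h after chemical dosing, fitted bidirectionally relative to DMSO.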

[3] = read-out: Vascular cell adhesion molecule 1 (VCAM1), VCAM1 (gene 7412); test: BSK_LPS_VCAM1: BioMAP Diversity Plus: LPS Assay for Vascular cell adhesion molecule 1 (VCAM1) Biomarker Activity (AID 2283086); conditions: primary human HUVEC with PBMC; actives raise or lower the signal
Outline: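 Human umbilical vein endothelial cells co-cultured with PBMC and stimulated with LPS; VCAM-1 measured by ELISA 24 h after dosing. Bidirectional curve fitting against DMSO baseline; cytotoxicity tracked in parallel by SRB total-protein staining.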

CD38, CD38 (gene 952) = test: BSK_SAg_CD38: BioMAP Diversity Plus: SAg Assay for CD38 Biomarker Activity (AID 2283087); conditions: primary human HUVEC with PBMC; actives raise or lower the signal
Outline: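 Human HUVEC plus PBMC co-culture stimulated with superantigen; CD38 measured by ELISA 24 h after chemical dosing. Fluorescence read-out, bidirectional fit against DMSO; cytotoxicity tracked in parallel by SRB and Alamar Blue.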

CD69, CD69 (gene 969) = test: BSK_SAg_CD69: BioMAP Diversity Plus: SAg Assay for CD69 Biomarker Activity (AID 2283089); conditions: primary human HUVEC with PBMC; actives raise or lower the signal;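 on AC50: cell surface CD69 protein quantified by ELISA with fluorescence detection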
Outline: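 ELISA, fluorescence read-out: CD69 on human umbilical vein endothelial cell + PBMC co-culture, 24 h post-dosing. Gain or loss of signal fitted bidirectionally against DMSO baseline.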

[4] = read-out: Monocyte Chemoattractant Protein-1 (MCP1), CCL2 (gene 6347); test: BSK_SAg_MCP1: BioMAP Diversity Plus: SAg Assay for Monocyte Chemoattractant Protein-1 (MCP1) Biomarker Activity (AID 2283090); conditions: primary human HUVEC with PBMC; actives raise or lower the signal
Outline: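 MCP-1 levels in the endothelial–PBMC SAg co-culture were quantified by ELISA at 24 h post-dosing; both increases and decreases versus DMSO scored. Cytotoxicity monitored by SRB total protein in parallel cultures.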

[5] = read-out: E-selectin (Homo sapiens) (UniProt P16581); test: BSK_SAg_Eselectin: BioMAP Diversity Plus: SAg Assay for Eselectin Biomarker Activity (AID 2283091); conditions: primary human HUVEC with PBMC; actives raise or lower the signal
Outline: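 E-selectin ELISA readout at 24 h post-dosing in human umbilical vein endothelial cell/PBMC co-culture; gain or loss of signal fitted relative to DMSO baseline.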

[6] = read-out: Monokine induced gamma interferon (MIG), CXCL9 (gene 4283); test: BSK_SAg_MIG: BioMAP Diversity Plus: SAg Assay for Monokine induced gamma interferon (MIG) Biomarker Activity (AID 2283092); conditions: primary human HUVEC with PBMC; actives raise or lower the signal
Outline: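 ELISA readout of MIG/CXCL9; primary human umbilical vein endothelial cells co-cultured with peripheral blood mononuclear cells; 24 h post-dose; gain/loss fit vs DMSO baseline.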

[7] = BSK_SAg_PBMCCytotoxicity: PBMC Cytotoxicity Assessment in the BioMAP Diversity Plus: SAg Assay (AID 2283093); conditions: primary human HUVEC with PBMC;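 further: PBMC viability measured as Alamar Blue reduction fluorescence at 546/580 nm; fitted both ways against DMSO so a hit may be loss or gain of signal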;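 on AC50: PBMC superantigen activated with SEB plus TSST-1 one hour after compound addition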
Outline: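 HUVEC/PBMC co-culture; PBMC exposed to chemical 1 h before SEB and TSST-1 activation (20 ng/mL each), incubated 90 h, then Alamar Blue 6 h, fluorescence 546/580 nm. Bidirectional fit versus DMSO baseline.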

Measured: AC50

E-selectin (Homo sapiens), sequence (P16581 whole entry, looked up): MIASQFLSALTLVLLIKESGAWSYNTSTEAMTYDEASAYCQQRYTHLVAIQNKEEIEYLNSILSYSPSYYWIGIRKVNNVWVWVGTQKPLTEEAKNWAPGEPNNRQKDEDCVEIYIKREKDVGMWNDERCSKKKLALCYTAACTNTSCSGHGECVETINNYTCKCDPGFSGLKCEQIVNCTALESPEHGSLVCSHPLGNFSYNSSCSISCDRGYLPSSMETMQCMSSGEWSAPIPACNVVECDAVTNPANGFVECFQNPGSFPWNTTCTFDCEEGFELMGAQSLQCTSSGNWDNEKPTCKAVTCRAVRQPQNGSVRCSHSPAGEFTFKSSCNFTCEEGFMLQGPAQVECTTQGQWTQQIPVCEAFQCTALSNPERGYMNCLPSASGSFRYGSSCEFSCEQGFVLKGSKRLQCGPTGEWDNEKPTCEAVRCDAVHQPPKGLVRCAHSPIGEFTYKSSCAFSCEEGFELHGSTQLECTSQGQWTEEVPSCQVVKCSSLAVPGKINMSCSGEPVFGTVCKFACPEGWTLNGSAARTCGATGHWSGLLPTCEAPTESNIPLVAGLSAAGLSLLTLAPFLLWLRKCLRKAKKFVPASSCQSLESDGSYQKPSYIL
Tumor necrosis factor (Homo sapiens), sequence (P01375 whole entry, looked up): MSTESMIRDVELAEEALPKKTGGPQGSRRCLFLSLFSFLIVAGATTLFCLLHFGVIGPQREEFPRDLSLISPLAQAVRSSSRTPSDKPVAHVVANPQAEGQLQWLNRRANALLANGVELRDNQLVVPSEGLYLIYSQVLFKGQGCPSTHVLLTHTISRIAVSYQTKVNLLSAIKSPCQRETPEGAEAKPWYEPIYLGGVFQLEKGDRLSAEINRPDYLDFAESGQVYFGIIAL

CC(Cc1ccc(OCC(=O)O)cc1)NCC(O)c1csc(C(F)(F)F)n1 (configuration not stated)
inactive: [1] | [2] | [3] | CD38, CD38 (gene 952) | CD69, CD69 (gene 969) | [4] | [5] | [6] | [7]

c1nc[nH]n1
inactive: [1] | [2] | [3] | CD38, CD38 (gene 952) | CD69, CD69 (gene 969) | [4] | [5] | [6] | [7]

FC(F)(F)C(F)(C(F)(F)F)C(F)(F)C(F)(F)CC1CO1 (configuration not stated)
inactive: [1] | [2] | [3] | CD38, CD38 (gene 952) | CD69, CD69 (gene 969) | [4] | [5] | [6] | [7]

CCCCc1ccccc1
inactive: [1] | [2] | [3] | CD38, CD38 (gene 952) | CD69, CD69 (gene 969) | [4] | [5] | [6] | [7]

O=[N+]([O-])c1ccc(Cl)c(Cl)c1
inactive: [1] | [2] | [3] | CD38, CD38 (gene 952) | CD69, CD69 (gene 969) | [4] | [5] | [6] | [7]

Cc1ccc(N)cc1N
inactive: [1] | [2] | [3] | CD38, CD38 (gene 952) | CD69, CD69 (gene 969) | [4] | [5] | [6] | [7]

C=CC(=O)OCC(CC)(COC(=O)C=C)COC(=O)C=C
active: [1] 2.29 µM | [3] 2.79 µM | CD38, CD38 (gene 952) 1.78 µM | CD69, CD69 (gene 969) 2.3 µM | [4] 2.6 µM | [5] 1.36 µM | [6] 3.36 µM | [7] 2.93 µM
inactive: [2]

Nc1ccc([N+](=O)[O-])cc1Cl
inactive: [1] | [2] | [3] | CD38, CD38 (gene 952) | CD69, CD69 (gene 969) | [4] | [5] | [6] | [7]

CCCCC(CC)COP(=O)(Oc1ccccc1)Oc1ccccc1 (configuration not stated)
active: [2] 20 µM | [3] 13 µM | CD38, CD38 (gene 952) 20 µM | CD69, CD69 (gene 969) 13.3 µM | [5] 20 µM | [7] 20 µM
inactive: [1] | [4] | [6]

c1ccc2c(c1)sc1ccccc12
inactive: [1] | [2] | [3] | CD38, CD38 (gene 952) | CD69, CD69 (gene 969) | [4] | [5] | [6] | [7]

OCC1CO1 (configuration not stated)
inactive: [1] | [2] | [3] | CD38, CD38 (gene 952) | CD69, CD69 (gene 969) | [4] | [6] | [7]

O=P1(N(CCCl)CCCl)NCCCO1 (configuration not stated)
inactive: [1] | [2] | [3] | CD38, CD38 (gene 952) | CD69, CD69 (gene 969) | [4] | [5] | [6] | [7]

CC(Cl)(Cl)C(=O)O
inactive: [1] | [2] | [3] | CD38, CD38 (gene 952) | CD69, CD69 (gene 969) | [4] | [5] | [6] | [7]

CCOP(=S)(OCC)SCS(=O)(=O)CC
inactive: [1] | [2] | [3] | CD38, CD38 (gene 952) | CD69, CD69 (gene 969) | [4] | [5] | [6] | [7]

CCOP(=S)(S)OCC
inactive: [1] | [2] | [3] | CD38, CD38 (gene 952) | CD69, CD69 (gene 969) | [4] | [5] | [6] | [7]

CCOP(=S)(Oc1ccc([N+](=O)[O-])cc1)c1ccccc1 (configuration not stated)
inactive: [1] | [3] | CD69, CD69 (gene 969) | [4] | [5] | [6] | [7]
active: [2] 2.84 µM | CD38, CD38 (gene 952) 14.2 µM

CCOC(=O)c1ccccc1C(=O)OCC
inactive: [1] | [2] | [3] | CD38, CD38 (gene 952) | CD69, CD69 (gene 969) | [4] | [5] | [6] | [7]

CCNc1nc(Cl)nc(NC(C)(C)C)n1
active: [2] 5.47 µM | CD38, CD38 (gene 952) 7.93 µM | [4] 6.26 µM
inactive: [1] | [3] | CD69, CD69 (gene 969) | [5] | [6] | [7]

O=C(O)C(F)(F)OC(F)(F)C(F)(F)OC(F)(F)F
inactive: [1] | [2] | [3] | CD38, CD38 (gene 952) | CD69, CD69 (gene 969) | [4] | [5] | [6] | [7]

N#Cc1cc([N+](=O)[O-])ccc1N
inactive: [1] | [2] | [3] | CD38, CD38 (gene 952) | CD69, CD69 (gene 969) | [4] | [5] | [6] | [7]

CCCN(CCC)c1c([N+](=O)[O-])cc(C(C)C)cc1[N+](=O)[O-]
active: [2] 35.9 µM | [3] 26.1 µM | CD38, CD38 (gene 952) 28.6 µM | CD69, CD69 (gene 969) 33.5 µM | [4] 37.1 µM | [5] 30.3 µM | [7] 13.9 µM
inactive: [1] | [6]

Cc1c([N+](=O)[O-])cc2c(c1[N+](=O)[O-])C(C)(C)CC2(C)C
inactive: [1] | [2] | [3] | CD38, CD38 (gene 952) | CD69, CD69 (gene 969) | [4] | [5] | [6]
active: [7] 15.3 µM
